The text below walks through data of PubChem BioAssay.

Calls of active or inactive are those of the source.

The nature of assay [1]: E. coli DRC41 culture turbidity changes, primary screen, E. coli filamentation inducer project, strain DRC41, OD650, 48 h (AID 1152).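 Note: E. coli MC1000 strain DRC41 lacking acrAB efflux pump and sulA.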 The following applies: E. coli DRC41 (acrAB sulA), higher = more signal, called active from +8 up or from −8 down.
Assay [2] in a line: small-molecule binders of probe aLefty1, primary screen, biochemical, small-molecule microarray, 635/667 nm fluorescence (AID 1153).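 Note: score merges spot fluorescence with signal-to-noise ratio from the scanned slide images.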 The following applies: higher = more signal.
Assay [3] is described as follows: PSAC antagonists in infected red cells, primary screen, cell-based, P. falciparum Indochina, OD700, 1 h (AID 1154). Particulars: P. falciparum Indochina infected RBC osmotic lysis, higher = more signal, called active from +8 up or from −8 down.
Assay [4] in a line: PSAC antagonists in infected red cells, primary screen, cell-based, P. falciparum Indochina, OD700, 2 h (AID 1155).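 Note: lysis reports solute entry through the parasite surface anion channel PSAC; channel blockers reduce lysis of infected cells.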 Particulars: P. falciparum Indochina infected erythrocytes, osmotic lysis OD700; higher = more signal, called active from +8 up or from −8 down.
Assay [5] is described as follows: osmotic lysis modulators in infected erythrocytes, primary screen, PSAC antagonist project, cell-based, P. falciparum Indochina, OD700, 3 h (AID 1156). Particulars: higher = more signal, called active from +8 up or from −8 down.
Assay [6] in a line: PSAC antagonists in infected red cells, primary screen, cell-based, P. falciparum Indochina, OD700, 18 h (AID 1157). The following applies: P. falciparum Indochina infected erythrocytes, osmotic lysis OD700, 18 h; higher = more signal, called active from +8 up or from −8 down.
Assay [7] can be described thus: modulators of S6 phosphorylation in cells, primary screen, cell-based, A549, cytoblot, luminescence, serum-stimulated (AID 1158).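 Note: serum-stimulated A549 lung adenocarcinoma cells; signal is phosphorylated S6 detected by cytoblot immunostaining with HRP secondary.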 Particulars: A549 phospho-S6 cytoblot, 5 h, higher = more signal.
Assay [8] has as its target NADPH oxidase 2 (Homo sapiens) (UniProt P04839). Kind of assay: NOX2-dependent H2O2 signal modulators, primary screen, NOX inhibitor project, cell-based, HEK293-NOX2, PMA-stimulated, Amplex Red fluorescence (AID 1159). Note: test concentration not given here. Particulars: 45 min, higher = more signal, called active from +8 up or from −8 down.
Assay [9] addresses NADPH oxidase 4 (Homo sapiens) (UniProt Q9NPH5). The assay is described as follows: NOX4-dependent H2O2 signal modulators, primary screen, NOX inhibitor project, cell-based, HEK293-NOX4, tetracycline-induced, Amplex Red fluorescence (AID 1160). The following applies: 45 min, higher = more signal, called active from +8 up or from −8 down.
For assay [10], the target named is NADPH oxidase 5 (Homo sapiens) (UniProt Q96PH1). The assay is described as follows: NOX5-dependent H2O2 signal modulators, primary screen, NOX inhibitor project, cell-based, HEK293-NOX5, Amplex Red fluorescence (AID 1161). The following applies: HEK293-NOX5, ionomycin, 45 min, higher = more signal.
Assay [11] can be described thus: A549 cell viability effects, profiling panel, calcein-AM fluorescence, 48 h, basal (AID 1162). Note: test concentration not given here. The following applies: higher = more signal.
Assay [12] can be described thus: adipocyte viability effects, profiling panel, cell-based, 3T3-L1 adipocytes, calcein-AM fluorescence, 48 h, basal (AID 1163). Note: test concentration not given here. The following applies: 3T3-L1 adipocytes viability, higher = more signal.
Assay [13] is described as follows: HepG2 cell viability effects, profiling panel, calcein-AM fluorescence, 48 h, basal (AID 1164). Note: test concentration not given here. Particulars: higher = more signal.
The nature of assay [14]: MM1S cell viability effects, profiling panel, calcein-AM fluorescence, 48 h, basal (AID 1165).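 Note: viability of MM1S multiple myeloma cells under basal unstimulated conditions; test concentration not given here.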 The following applies: higher = more signal.
Assay [15] is described as follows: basal RPMI8226 viability, no added stimulus, profiling panel, cell-based, calcein-AM fluorescence, 48 h, PK04 Diversity Set (AID 1166).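 Note: cells grown under basal conditions without added stimulus; test concentration not given here.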 The following applies: RPMI8226 myeloma viability, higher = more signal.
Assay [16] can be described thus: basal HepG2 mitochondrial membrane potential changes, profiling panel, cell-based, JC-1 fluorescence, 24 h, 100 nL compound (AID 1167). Note: test concentration not given here. Particulars: higher = more signal.
A short description of assay [17]: basal 3T3-L1 adipocyte mitochondrial potential changes, profiling panel, cell-based, JC-1 fluorescence, 3T3-L1 adipocytes, 24 h, 100 nL compound (AID 1168). Note: test concentration not given here. Particulars: JC-1 mitochondrial fluorescence, higher = more signal, called active from +8 up or from −8 down.
The nature of assay [18]: basal RPMI8226 mitochondrial membrane potential changes, profiling panel, cell-based, JC-1 fluorescence, 24 h, 100 nL compound (AID 1169). Note: test concentration not given here. The following applies: RPMI8226 myeloma, JC-1 mitochondrial potential fluorescence, higher = more signal.
Assay [19] in a line: basal MM1S mitochondrial membrane potential changes, profiling panel, cell-based, JC-1 fluorescence, 24 h, 100 nL compound (AID 1170). Note: test concentration not given here. Particulars: higher = more signal.
Assay [20] in a line: A549 lung cancer cell viability effects, profiling panel, resazurin fluorescence, 24 h, PK04 Diversity Set (AID 1171). Note: test concentration not given here. The following applies: higher = more signal, called active from +8 up or from −8 down. In general terms: The colour change of resazurin is a common sign of viable cells or microbes.

Chain of NADPH oxidase 4 (Homo sapiens) (Q9NPH5 whole entry, looked up): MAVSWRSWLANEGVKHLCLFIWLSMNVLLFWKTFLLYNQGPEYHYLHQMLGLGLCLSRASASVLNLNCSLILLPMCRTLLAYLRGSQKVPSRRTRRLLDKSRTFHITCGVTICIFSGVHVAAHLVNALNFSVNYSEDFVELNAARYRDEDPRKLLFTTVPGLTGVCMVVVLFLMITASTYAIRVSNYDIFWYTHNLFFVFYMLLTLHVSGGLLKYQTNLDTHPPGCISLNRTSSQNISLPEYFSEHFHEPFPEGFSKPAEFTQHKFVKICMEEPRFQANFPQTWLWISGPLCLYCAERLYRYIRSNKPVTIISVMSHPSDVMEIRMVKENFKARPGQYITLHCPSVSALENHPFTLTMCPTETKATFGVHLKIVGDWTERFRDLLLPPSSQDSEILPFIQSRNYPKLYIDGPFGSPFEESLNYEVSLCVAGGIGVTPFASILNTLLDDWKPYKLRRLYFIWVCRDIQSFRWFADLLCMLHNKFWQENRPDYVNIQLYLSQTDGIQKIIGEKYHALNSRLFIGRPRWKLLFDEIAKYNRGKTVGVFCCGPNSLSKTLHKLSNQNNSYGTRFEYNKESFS
Chain of NADPH oxidase 2 (Homo sapiens) (P04839 whole entry, looked up): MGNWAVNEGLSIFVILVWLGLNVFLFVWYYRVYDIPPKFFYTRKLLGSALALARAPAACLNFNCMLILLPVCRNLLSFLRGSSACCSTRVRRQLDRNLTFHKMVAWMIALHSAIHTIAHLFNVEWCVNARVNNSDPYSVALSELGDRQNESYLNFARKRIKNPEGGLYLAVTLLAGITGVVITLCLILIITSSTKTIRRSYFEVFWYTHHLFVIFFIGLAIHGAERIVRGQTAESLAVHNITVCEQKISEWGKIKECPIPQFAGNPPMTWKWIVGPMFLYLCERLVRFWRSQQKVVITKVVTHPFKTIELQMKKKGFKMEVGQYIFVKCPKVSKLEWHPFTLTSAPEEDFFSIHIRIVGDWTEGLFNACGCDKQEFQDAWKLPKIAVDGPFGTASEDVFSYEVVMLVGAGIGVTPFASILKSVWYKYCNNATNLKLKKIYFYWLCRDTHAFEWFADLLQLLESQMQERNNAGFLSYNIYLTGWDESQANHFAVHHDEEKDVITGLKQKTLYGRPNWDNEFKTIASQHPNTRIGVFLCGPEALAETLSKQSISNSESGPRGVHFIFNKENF
Chain of NADPH oxidase 5 (Homo sapiens) (Q96PH1 whole entry, looked up): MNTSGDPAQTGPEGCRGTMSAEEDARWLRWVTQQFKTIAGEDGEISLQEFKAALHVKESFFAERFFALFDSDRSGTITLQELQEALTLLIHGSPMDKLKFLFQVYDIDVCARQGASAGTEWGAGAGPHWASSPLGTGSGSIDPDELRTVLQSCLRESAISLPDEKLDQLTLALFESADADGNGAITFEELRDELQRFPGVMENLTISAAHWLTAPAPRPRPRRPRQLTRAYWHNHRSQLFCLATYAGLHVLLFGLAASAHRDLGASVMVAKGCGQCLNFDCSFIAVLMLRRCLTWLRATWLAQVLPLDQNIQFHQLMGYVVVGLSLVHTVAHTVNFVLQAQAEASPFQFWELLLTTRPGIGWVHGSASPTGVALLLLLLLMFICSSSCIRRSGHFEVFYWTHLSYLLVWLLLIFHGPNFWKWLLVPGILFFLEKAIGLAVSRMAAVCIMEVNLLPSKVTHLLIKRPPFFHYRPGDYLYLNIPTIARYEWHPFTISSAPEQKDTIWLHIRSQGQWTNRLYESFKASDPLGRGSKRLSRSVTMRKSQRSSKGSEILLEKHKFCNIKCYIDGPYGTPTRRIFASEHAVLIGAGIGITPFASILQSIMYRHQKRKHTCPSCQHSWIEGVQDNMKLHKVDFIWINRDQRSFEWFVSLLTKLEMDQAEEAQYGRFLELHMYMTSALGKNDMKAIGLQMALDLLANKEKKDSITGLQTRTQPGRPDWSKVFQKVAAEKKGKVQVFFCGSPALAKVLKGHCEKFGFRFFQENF

As for `C=C(CCCC)C(=O)CC[C@H](OC(=O)c1cccnc1)c1cccc(OCCO)c1`, the z-score was -0.03 (inactive) in assay [1]; 20.7 (active) in assay [3]; 4.33 (inactive) in assay [4]; 1.83 (inactive) in [5]; 1.19 (inactive) in assay [6]; 0.0701 in assay [7]. The z-score in assay [8] was -0.372 (inactive); in assay [9], -0.417 (inactive); in assay [10], -2.11; in assay [11] it was 0.952; in assay [12] it was 0.136; in assay [13], 0.316. In addition, the z-score in [14] was -3.35; in [15], -2.66; in [16], 1.39; in assay [17] it was 0.139 (inactive); in [18], -0.726; in assay [19], -0.592. The z-score in assay [20] was 0.358 (inactive). This compound came in with a composite z-score in [2] of -0.147.

Take `C=C(COC)C(=O)CC[C@H](OC(C)=O)c1cccc(OCCO)c1`: the z-score is 0.527 (inactive) in assay [1]; 4.14 (inactive) in assay [3]; -1.22 (inactive) in assay [4]; 1.88 (inactive) in assay [5]; -1.48 (inactive) in [6]; 2.19 in assay [7]. Moreover, the z-score in [8] was -1.66 (inactive); in assay [9] it was -0.724 (inactive); in assay [10], -1.46; in [11], -0.0614; in assay [12] it was 1.55; in [13], -0.116. For the same compound, the z-score is -2.94 in [14]; -1.07 in [15]; -0.331 in assay [16]; 0.715 (inactive) in [17]; 1.18 in assay [18]; 0.471 in assay [19]. Moreover, the z-score in assay [20] was -1.07 (inactive). In addition, the composite z-score in assay [2] is -0.393.

For the compound `COCCOC(=O)N1C(=O)[C@@]2(c3cc(C#CC4=CCCCC4)ccc31)[C@H](C(=O)NC[C@H](O)c1ccccc1)[C@H]1C(=O)O[C@H](c3ccccc3)[C@H](c3ccccc3)N1[C@@H]2c1ccc(O)cc1`, the z-score was 1.8 (inactive) in assay [1]; 0.602 (inactive) in [3]; 0.793 (inactive) in assay [4]; 0.0873 (inactive) in [5]; 0.554 (inactive) in [6]; -0.176 in assay [7]. Besides, the z-score was 1.2 (inactive) in [8]; 0.349 (inactive) in assay [9]; 1.22 in assay [10]; -0.144 in assay [11]; 1.3 in assay [12]; -0.34 in assay [13]. In addition, the z-score in assay [14] is -2.81; in assay [15], -3.45; in assay [16], -2.71; in assay [17] it was 1.35 (inactive); in assay [18], -0.657; in [19], 0.0116. Also, the z-score in assay [20] was -1.09 (inactive). Moreover, the composite z-score in assay [2] turned out to be 0.265.

As for `C=CCN1C(=O)[C@]2(O[C@H](CCO)[C@@H]([Si](C)(C)c3ccc(OC)cc3)[C@@H]2C)c2cc(NC(=O)[C@H](C)O)ccc21`, the z-score is -0.589 (inactive) in assay [1]; 9.01 (active) in assay [3]; 2.65 (inactive) in [4]; -0.212 (inactive) in assay [5]; 1.43 (inactive) in [6]; 1.23 in assay [7]. The z-score in [8] is 0.911 (inactive); in [9] it was 1.26 (inactive); in assay [10] it was 0.375; in assay [11] it was -1.18; in assay [12], 0.449; in assay [13], -1.92. Further, the z-score is -2.85 in assay [14]; -4.33 in assay [15]; -1.55 in assay [16]; -0.612 (inactive) in [17]; -1.03 in assay [18]; -0.061 in assay [19]. In [20], the z-score was -0.848 (inactive). Moreover, in assay [2], the composite z-score came out at 0.174.

With `CCCNC(=O)[C@@]1(c2ccc([N+](=O)[O-])cc2)CC(=O)N(CC23CC4CC(CC(C4)C2)C3)[C@@H]1c1ccc(CO)cc1`, the z-score in [1] was -0.0948 (inactive); in assay [3], 5.64 (inactive); in assay [4], 0.903 (inactive); in assay [5], 2.2 (inactive); in [6], 0.625 (inactive); in assay [7], -0.154. Also, the z-score in assay [8] is 0.328 (inactive); in assay [9] it was -1.85 (inactive); in assay [10], -0.569; in assay [11] it was -1.05; in assay [12], -0.35; in assay [13] it was -1.67. For the same compound, the z-score was -3.54 in [14]; -3.38 in [15]; -0.99 in [16]; -0.141 (inactive) in assay [17]; -0.769 in assay [18]; -1.05 in assay [19]. Besides, the z-score in assay [20] was -2.9 (inactive). The composite z-score in [2] was -0.409.

In the case of `[N-]=[N+]=NCc1ccccc1C[C@]1(C(=O)O)N=C(c2ccc(OCCCO)cc2)O[C@H]1c1ccccc1`, the z-score in assay [1] is -0.0931 (inactive); in [3] it was 9.62 (active); in assay [4], 0.754 (inactive); in [5], -0.468 (inactive); in assay [6], -0.0988 (inactive); in [7], -0.381. In addition, the z-score in [8] was 0.453 (inactive); in [9], 1.4 (inactive); in [10] it was 1.68; in [11], -0.755; in assay [12], -0.4; in [13], -0.509. Also, the z-score in [14] is -1.19; in assay [15] it was -0.388; in [16], -1.62; in [17], 0.336 (inactive); in [18], -0.179; in assay [19], 0.181. The z-score in assay [20] is 0.0055 (inactive). Besides, in assay [2], the composite z-score is 0.0299.

For the compound `COc1ccc(CCNC(=O)[C@@]2(Sc3ccc(C)cc3)CC(=O)N(Cc3ccccc3Cl)[C@@H]2c2ccc(CO)cc2I)cc1`, the z-score is 0.265 (inactive) in assay [1]; 9.86 (active) in [3]; 0.902 (inactive) in assay [4]; 1.53 (inactive) in [5]; 0.231 (inactive) in [6]; 0.0671 in [7]. Also, the z-score in assay [8] is 1.54 (inactive); in [9], -1.54 (inactive); in assay [10] it was 1.32; in assay [11] it was 0.507; in [12], -1.07; in [13], 0.334. The z-score in assay [14] is -1.41; in [15] it was -1.54; in assay [16], 0.167; in [17], -0.0114 (inactive); in assay [18] it was -0.474; in assay [19], -1.96. The z-score in [20] is -0.478 (inactive). The compound also displayed a composite z-score in [2] of 0.198.

On to `COc1ccc([Si](C)(C)[C@@H]2[C@@H](CCn3cc([C@H](O)c4ccccc4)nn3)O[C@]3(C(=O)N(Cc4ccc(N5C(=O)c6cccc7cccc5c67)cc4)c4ccccc43)[C@H]2C)cc1`, for which the z-score in assay [1] is 0.74 (inactive); in assay [3], 1.23 (inactive); in assay [4] it was -0.611 (inactive); in assay [5] it was 0.957 (inactive); in [6], -0.68 (inactive); in assay [7] it was 1.11. For the same compound, the z-score in assay [8] was 0.584 (inactive); in [9] it was 1.01 (inactive); in assay [10], -0.539; in assay [11], -0.725; in assay [12] it was 1.91; in [13] it was -0.394. Further, the z-score in assay [14] is -0.709; in assay [15] it was -1.77; in assay [16], 2.05; in assay [17] it was 0.43 (inactive); in [18], -0.964; in assay [19], 0.209. In addition, the z-score in [20] is -1.92 (inactive). In [2], this compound yielded a composite z-score of -0.14.

For `COc1ccc([Si](C)(C)[C@H]2[C@H](CCn3cc(CCO)nn3)O[C@@]3(C(=O)N(Cc4ccc(N5CCOC5=O)cc4)c4ccccc43)[C@@H]2C)cc1`, the z-score in assay [1] was 0.176 (inactive); in assay [3], 33.4 (active); in assay [4], 34.8 (active); in assay [5] it was 2.62 (inactive); in assay [6] it was 6.01 (inactive); in assay [7] it was 0.711. The z-score in assay [8] was -0.564 (inactive); in assay [9], 2.16 (inactive); in assay [10], -0.419; in assay [11], 0.252; in assay [12], 0.469; in assay [13], 0.161. Moreover, the z-score was -3.07 in assay [14]; -2.73 in [15]; 0.484 in assay [16]; 0.854 (inactive) in assay [17]; -0.911 in [18]; -1.33 in [19]. Also, the z-score in assay [20] was -1.75 (inactive). Besides, the composite z-score in [2] is 0.308.
